8 compounds from PubChem BioAssay (NCATS) can be followed below.

Several values for one entry are separate records, joined by “and”; a condition that tells them apart may be missing. Equal values may be shown once. Records with an inconclusive call do not appear. Activity calls are given as the source filed them. Unless noted, the call rests on the fitted dose curve; in most records, active means well fitted curve in the direction sought with a large enough effect; inconclusive means small, poorly fitted or top-dose-only effect, or another doubt; inactive means no such curve, though single readings can be large; an effect the other way counts as inactive or inconclusive.

A short description of test [1]: qHTS Assay for Lipid Storage Modulators (AID 1519; calls by dose curve; on activity change, negative = inhibition: on the % scale 0 is the no-effect control and ±100 the full control effect). The following applies: Drosophila S3 cells, BODIPY lipid droplet/cell ratio, laser cytometry, cells loaded with oleic acid. The method, boiled down: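 Cells seeded at 5,000 per well were treated with compounds over a concentration series and loaded with oleic acid (400 uM, as added). Lipid droplet fluorescence (488 nm excitation, 500-530 nm channel) was read by laser-scanning cytometry and normalized to 20 uM Triacsin C.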

Test [2] has as its target alpha-glucosidase (Oryza sativa, rice) (UniProt Q653V4). Briefly: Counterscreen for Glucocerebrosidase Inhibitors: qHTS Assay for Rice alpha-Glucosidase at pH 5.0 (AID 997).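 Further: 0% = full activity with enzyme and -100% = basal without enzyme.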 The gist of the method:
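Rice alpha-glucosidase (4 nM final) with 400 uM 4-methylumbelliferyl-alpha-D-glucopyranoside in citrate buffer pH 5.0, 20 min at room temperature, stopped at pH 10; fluorescence 365/440 nm, compounds 0.7 nM–77 uM, AC50 from Hill fits.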

Test [3] in a line: Validation of Assay for Modulators of Lamin A Splicing (AID 1459; active means well fitted curve in the direction sought with a large enough effect in the signal ratio; the % refers to the signal ratio;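 further: cells exposed to compound for two days before reading; 0% is about no effect; ratio rise marks activators and ratio drop marks inhibitors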). The gist of the method:
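Readout: ratio of GFP (500-530 nm) to RFP (575-640 nm) total object intensity by 488 nm laser-scanning cytometry after 48 hrs. Cells were HeLa S3 clones carrying lamin A-EGFP minigene plus DsRed2 viability reporter; vehicle 0.5% DMSO final.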

Test [4] addresses DNA repair nuclease/redox regulator APEX1 (Homo sapiens) (UniProt P27695). Nature of the test: qHTS Validation Assay for Inhibitors of the Human Apurinic/apyrimidinic Endonuclease 1 (APE1) (AID 1705;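 further: TAMRA fluorescence gain over two minutes as APE1 cuts a quenched THF abasic duplex; on the % scale 0 is the no-effect control and ±100 the full control effect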). The method, boiled down:
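Read-out: TAMRA fluorescence (525 nm ex, 598 nm em) from cleavage of a quenched THF abasic-site duplex, 50 nM final; activity taken as intensity change between third and first of three reads 60 s apart.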
For orientation: Quantitative high-throughput screening tests each substance at several concentrations.

Test [5] is described as follows: Counterscreen for APE1 Inhibitors: Fluorescent Dye Displacement Validation Assay (AID 1707).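 Further: plate controls were ThO with dsDNA and no compound for no effect and ThO without dsDNA for full effect.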 The gist of the method: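 ThO 250 nM + dsDNA 50 nM (THF abasic site, 5'-TAMRA), Tris-HCl pH7.5/50mM NaCl/2 mM MgCl2/0.01% Tween-20; compounds pin-transferred; ex 480/em 540 nm endpoint. Neutral = no compound; no-DNA ThO wells = negative control.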
On the technique in general: Counterscreens check selectivity or assay interference.

The target of test [6] is Endonuclease 4 (Escherichia coli (strain K12)) (UniProt P0A6C1). Nature of the test: Counterscreen for APE1 Inhibitors: qHTS Validation Assay for Inhibitors of Endonuclease IV (AID 1708). Further: on the % scale 0 is the no-effect control and ±100 the full control effect. The gist of the method: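 Concentration-response counterscreen run identically to the APE1 assay: 15 min room-temperature preincubation of 2 nM enzyme with compound, reaction started with 50 nM quenched abasic DNA, progress taken from kinetic fluorescence.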

Test [7] is described as follows: qHTS for differential inhibitors of proliferation of Plasmodium falciparum line GB4 (AID 1816).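 Further: parasite growth measured after 72 h incubation.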 Further: potency means the concentration at half of the fitted maximal effect.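 On activity change, negative = inhibition: 0% = vehicle DMSO and -100% = reference inhibitor.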 The conditions noted are these: Potency: Plasmodium falciparum GB4 proliferation inhibition.
A short description of test [8]: qHTS for differential inhibitors of proliferation of Plasmodium falciparum line 3D7 (AID 1876).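 Further: parasite growth measured after three days of culture; 0% = vehicle wells and -100% = reference inhibitor wells.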
Test [9] is described as follows: qHTS for differential inhibitors of proliferation of Plasmodium falciparum line D10 (AID 1877).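 Further: parasites grown with compound for 72 h before DNA staining.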 Further: potency means the concentration at half of the fitted maximal effect.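 On activity change, negative = inhibition: plate controls were vehicle wells for no effect and reference inhibitor wells for full effect.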
A short description of test [10]: qHTS for differential inhibitors of proliferation of Plasmodium falciparum line Dd2 (AID 1882).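 Further: plate controls were DMSO vehicle for no effect and 0.29 µM artemisinin for full effect; nearly all actives have a fitted effect of over 65% in size.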 The conditions noted are these: Potency: Plasmodium falciparum Dd2 proliferation inhibition. The method, boiled down:
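Dd2-infected erythrocytes (0.3% parasitemia, 2.5% hematocrit final) incubated with compound 72 h at 37 C, 5% CO2; lysed with saponin/Triton buffer containing SYBR Green I, incubated overnight in the dark, then read by fluorescence (485/535 nm). Normalized to 0.29 uM artemisinin and DMSO.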

Test [11] in a line: qHTS for differential inhibitors of proliferation of Plasmodium falciparum line HB3 (AID 1886).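 Further: parasites grown with compound for 72 h before SYBR Green readout.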 Further: potency means the concentration at half of the fitted maximal effect.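 On activity change, negative = inhibition: plate controls were vehicle for no effect and reference inhibitor for full effect.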 The following applies: Potency: Plasmodium falciparum HB3 proliferation inhibition.
In test [12] the target is Ferritin light chain (Equus caballus) (UniProt P02791). Nature of the test: qHTS Validation Assay for Identification of Novel General Anesthetics (AID 2323). Further: on the % scale 0 is the no-effect control and ±100 the full control effect. The method, boiled down: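 10 uM horse-spleen apoferritin + 1-AMA (50% saturated, PBS); cpd pin-transferred, 10 min RT. Ex 380/Em 535 nm endpoint. Activity normalized between free 1-AMA and 1-AMA/apoferritin; 4-parameter Hill fit of concentration-response.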

For test [13], the target named is ATP-dependent DNA helicase Q1 (Homo sapiens) (UniProt P46063). Briefly: qHTS Validation Assay for Inhibitors of RecQ-Like Dna Helicase 1 (RECQ1) (AID 2353).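 Further: plate controls were DMSO vehicle for no effect and enzyme-free control for full effect.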 The gist of the method: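 50 nM RECQ1T1 preincubated 15 min with compound in Tris pH 8.0 buffer with MgCl2, DTT, Tween-20 and 2.5 ug/ml poly(dI-dC); started with 200 nM TAMRA/BHQ-2 forked duplex and 2 mM ATP. Unwinding read as fluorescence (525/598 nm), two reads 2 h apart.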

Test [14] is described as follows: Cytometric Cell-Based qHTS for Inhibitors of the mTORC1 Signaling Pathway in MEF (Tsc2-/-, p53-/-) Cells (AID 2660).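 Further: percent of cells above a phospho-rpS6 to PI ratio cutoff in each well; plate controls were DMSO for no effect and rapamycin for full effect.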 The gist of the method: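 Percent of cells positive for normalized phospho-S6 staining is reported, with the cutoff set from rapamycin (7.5 nM) versus DMSO wells. Tsc2-/-, p53-/- MEFs received compound for 24 hrs.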
Test [15] is described as follows: High Content Imaging Cell-Based qHTS for Inhibitors of the mTORC1 Signaling Pathway in MEF (Tsc2-/-, p53-/-) Cells (AID 2666).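 Further: percent of cells scored positive for phospho-rpS6 Ser235/236 immunostaining by imaging.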 The following applies: at 38.3 µM (top of the series). The gist of the method:
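Read-out: % positive cells per well, with thresholds from highest- and lowest-signal wells, based on phospho-rpS6 (Ser235/236) intensity normalized to Hoechst nuclear stain. Cells: Tsc2-/-, p53-/- MEFs carrying empty vector; compound 24 hrs, 37 degree Celsius.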

Test [16] can be described thus: qHTS for differential inhibitors of proliferation of Plasmodium falciparum line 7G8 (AID 1815).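 Further: parasite growth measured after three days of incubation.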 Further: potency means the concentration at half of the fitted maximal effect.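 On activity change, negative = inhibition: plate controls were vehicle wells for no effect and reference inhibitor wells for full effect.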
The nature of test [17]: qHTS for differential inhibitors of proliferation of Plasmodium falciparum line W2 (AID 1883).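 Further: parasites grown with compound for 72 h before lysis and staining.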 Further: potency means the concentration at half of the fitted maximal effect.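 On activity change, negative = inhibition: 0% = vehicle wells and -100% = control inhibitor wells.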 The following applies: Potency: Plasmodium falciparum W2 proliferation inhibition.
A short description of test [18]: qHTS Assay for Modulators of Human Peripheral Myelin Protein 22 (PMP22) Expression/Activity (AID 1967; active means well fitted curve in the direction sought with a large enough effect in the signal ratio; the % refers to the signal ratio;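 further: 0% = untreated cells and 100% end not stated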). The gist of the method:
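Mouse MSC80 Schwann line, Pmp22 promoter–CBG68 reporter, EF-alpha–CBR internal control. 24h compound exposure, 37 °C/5% CO2, DMEM + 10% FBS. Readout: corrected green/red luminescence ratio, normalized to untreated cells; concentration-response curves fitted and classified.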

Test [19] deals with RecQ-like DNA helicase BLM (Homo sapiens) (UniProt P54132). Nature of the test: qHTS Validation Assay for Inhibitors of Bloom's syndrome helicase (BLM) (AID 2364).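 Further: plate controls were DMSO vehicle for no effect and enzyme-free control for full effect.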 The method, boiled down: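 BLM 50 nM in 25 mM Tris-HCl pH 8.0, 5 mM NaCl, 2 mM MgCl2, 1 mM DTT, 0.01% Tween-20, 2.5 ug/ml poly(dI-dC); 15 min cpd preinc, RT. Start: 200 nM forked DNA + 2 mM ATP (final). TAMRA read, 2 reads 2 h apart.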

Setting [20] is: measured here: cell count channel max response.
Setting [21] is: measured here: lipid channel max response.

Sequence of Ferritin light chain (Equus caballus) (P02791 2-175 limits assumed): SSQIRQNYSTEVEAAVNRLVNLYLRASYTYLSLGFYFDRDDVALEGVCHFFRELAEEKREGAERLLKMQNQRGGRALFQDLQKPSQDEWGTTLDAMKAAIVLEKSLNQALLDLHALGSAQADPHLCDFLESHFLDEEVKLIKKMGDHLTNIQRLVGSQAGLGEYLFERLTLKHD
Sequence of ATP-dependent DNA helicase Q1 (Homo sapiens) (P46063 whole entry, looked up): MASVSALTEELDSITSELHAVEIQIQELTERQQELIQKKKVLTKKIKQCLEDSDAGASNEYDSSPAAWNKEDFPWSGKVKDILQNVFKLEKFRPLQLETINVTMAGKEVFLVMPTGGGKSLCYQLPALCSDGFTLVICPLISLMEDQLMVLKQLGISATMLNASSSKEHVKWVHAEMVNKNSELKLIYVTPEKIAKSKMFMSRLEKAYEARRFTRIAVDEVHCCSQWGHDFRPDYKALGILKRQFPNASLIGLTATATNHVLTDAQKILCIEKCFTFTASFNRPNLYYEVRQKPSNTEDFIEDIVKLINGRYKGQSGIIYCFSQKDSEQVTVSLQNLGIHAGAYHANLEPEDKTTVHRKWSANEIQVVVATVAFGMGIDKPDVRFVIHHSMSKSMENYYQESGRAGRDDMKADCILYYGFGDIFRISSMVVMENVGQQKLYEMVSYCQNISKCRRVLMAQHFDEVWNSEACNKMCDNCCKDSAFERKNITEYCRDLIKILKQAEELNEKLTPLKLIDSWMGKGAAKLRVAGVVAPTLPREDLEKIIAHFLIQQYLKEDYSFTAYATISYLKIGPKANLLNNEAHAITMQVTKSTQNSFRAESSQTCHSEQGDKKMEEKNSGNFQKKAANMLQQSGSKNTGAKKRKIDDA
Sequence of DNA repair nuclease/redox regulator APEX1 (Homo sapiens) (P27695 whole entry, looked up): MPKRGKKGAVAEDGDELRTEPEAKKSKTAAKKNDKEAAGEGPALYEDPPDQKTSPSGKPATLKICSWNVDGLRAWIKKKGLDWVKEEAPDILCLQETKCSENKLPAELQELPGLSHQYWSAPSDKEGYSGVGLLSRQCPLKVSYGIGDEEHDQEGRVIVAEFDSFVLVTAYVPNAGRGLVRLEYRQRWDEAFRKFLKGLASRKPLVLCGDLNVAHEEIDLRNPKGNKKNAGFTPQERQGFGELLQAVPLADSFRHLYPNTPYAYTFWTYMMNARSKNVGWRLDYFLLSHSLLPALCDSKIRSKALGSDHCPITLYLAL
Sequence of RecQ-like DNA helicase BLM (Homo sapiens) (P54132 whole entry, looked up): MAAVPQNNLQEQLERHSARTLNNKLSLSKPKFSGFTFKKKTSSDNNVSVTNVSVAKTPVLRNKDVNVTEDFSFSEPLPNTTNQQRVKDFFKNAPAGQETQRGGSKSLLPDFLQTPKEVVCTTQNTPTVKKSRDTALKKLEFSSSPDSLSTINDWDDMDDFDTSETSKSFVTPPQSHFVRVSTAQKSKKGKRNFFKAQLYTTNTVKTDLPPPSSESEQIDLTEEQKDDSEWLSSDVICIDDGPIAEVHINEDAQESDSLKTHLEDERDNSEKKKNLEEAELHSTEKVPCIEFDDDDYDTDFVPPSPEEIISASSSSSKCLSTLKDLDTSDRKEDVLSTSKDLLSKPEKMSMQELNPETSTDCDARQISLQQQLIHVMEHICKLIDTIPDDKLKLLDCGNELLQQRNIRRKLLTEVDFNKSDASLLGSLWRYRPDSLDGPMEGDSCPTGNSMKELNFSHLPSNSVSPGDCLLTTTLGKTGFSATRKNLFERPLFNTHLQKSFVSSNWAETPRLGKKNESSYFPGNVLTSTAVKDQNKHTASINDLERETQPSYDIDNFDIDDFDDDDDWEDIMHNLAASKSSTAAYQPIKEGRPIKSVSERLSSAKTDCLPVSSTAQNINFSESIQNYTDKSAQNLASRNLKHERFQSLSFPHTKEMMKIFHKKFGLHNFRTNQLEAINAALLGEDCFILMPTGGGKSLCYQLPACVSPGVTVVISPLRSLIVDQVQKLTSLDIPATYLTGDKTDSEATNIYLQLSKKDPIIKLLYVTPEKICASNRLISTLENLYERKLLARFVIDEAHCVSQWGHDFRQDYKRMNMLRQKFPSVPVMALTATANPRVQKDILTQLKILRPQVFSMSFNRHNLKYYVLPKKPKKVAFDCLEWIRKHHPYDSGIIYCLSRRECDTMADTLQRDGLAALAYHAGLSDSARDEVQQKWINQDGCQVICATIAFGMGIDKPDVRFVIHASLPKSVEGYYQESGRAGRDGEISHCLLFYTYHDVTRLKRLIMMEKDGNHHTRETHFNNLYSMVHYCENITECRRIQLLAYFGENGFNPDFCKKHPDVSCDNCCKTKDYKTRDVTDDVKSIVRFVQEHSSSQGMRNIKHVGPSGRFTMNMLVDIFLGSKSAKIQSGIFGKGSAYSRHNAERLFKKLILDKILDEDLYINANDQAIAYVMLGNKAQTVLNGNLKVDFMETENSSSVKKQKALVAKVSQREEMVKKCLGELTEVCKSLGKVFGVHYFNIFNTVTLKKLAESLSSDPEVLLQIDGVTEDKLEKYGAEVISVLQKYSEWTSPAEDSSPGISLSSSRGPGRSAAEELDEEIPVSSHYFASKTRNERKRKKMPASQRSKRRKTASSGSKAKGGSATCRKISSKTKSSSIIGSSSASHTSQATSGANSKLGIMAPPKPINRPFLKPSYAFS

Consider `CCCc1nc2c(C)cc(-c3nc4ccccc4n3C)cc2n1Cc1ccc(-c2ccccc2C(=O)O)cc1`, for which the activity change, negative = inhibition in test [1] (at 57.5 µM (top of the series)) is -11.9% (inactive). The max response was -6.13% in test [1] (setting [20]) and -15.7% in test [1] (setting [21]).

As for `NC[C@H](O)c1ccc(O)c(O)c1`, the outcome in [2], in test [3], in [4], in test [5], in test [6] and in test [12] was inactive. In addition, the call in [13], in [14] and in test [15] was inactive. Moreover, the activity change, negative = inhibition in test [1] (at 57.5 µM (top of the series)) was 0.534% (inactive). In addition, the max response was -22.5% in [1] (setting [20]) and -21.1% in [1] (setting [21]). The Potency result in test [7], in test [8], in test [9], in [10] and in test [11] was “inactive” each time.

In the case of `CCC(C)N(C)C(=O)c1cc2ccccc2c(-c2ccccc2Cl)n1` (stereo not given), the compound was classed as inactive in test [3], in test [4], in [5], in [13], in test [14] and in test [15]. Moreover, the Potency in test [16] is 7.94 µM (active); in test [7] it was 12.6 µM (active); in test [9], 11.2 µM (active); in test [17], 7.94 µM (active); in test [11], 12.6 µM (active). In test [10], the Potency result is “inactive”.

For `N#Cc1ccc(C(c2ccc(C#N)cc2)n2cncn2)cc1`, in [1] (at 25.7 µM (top of the series)), the activity change, negative = inhibition is 0.817% (inactive). Moreover, the max response in test [1] (setting [20]) is -19.8%; in [1] (setting [21]), -18.7%.

In the case of `NNCCc1ccccc1`, the compound was called inactive in test [2], in test [4], in test [5], in test [6], in test [12] and in [13]. Further, the compound was called inactive in [14] and in test [15]. The activity change, negative = inhibition in [1] (at 25.7 µM (top of the series)) was 1.11% (inactive); in [1] (at 57.5 µM (top of the series)), 11.9% (inactive). Further, the max response in [1] (setting [20]) was 3.17% and -11.1%; in test [1] (setting [21]) it was -2.33% and 4.58%. Moreover, the Potency entry in test [9] and in test [10] was “inactive” in each case.

As to `CCCc1nn(C)c2c(=O)[nH]c(-c3cc(S(=O)(=O)N4CCN(C)CC4)ccc3OCC)nc12`, in test [1] (at 57.5 µM (top of the series)), the activity change, negative = inhibition is 9.83% (inactive). The values for the max response in [1] (setting [20]) and in test [1] (setting [21]) were 12.2% and 27.6%, respectively.

As for `Nc1nc2ccc(OC(F)(F)F)cc2s1`, the outcome in test [2], in [4], in [5], in test [6], in test [12] and in test [13] was inactive. Besides, the result in [14] and in test [15] was inactive. In addition, the values for the activity change, negative = inhibition in test [1] (at 25.7 µM (top of the series)) and in [1] (at 57.5 µM (top of the series)) were -1.29% (inactive) and 1.85% (inactive), respectively. Besides, the max response in [1] (setting [20]) was -7.42% and -26.5%; in test [1] (setting [21]), -8.28% and -25.3%. The Potency result in [16], in test [7], in test [8], in test [9] and in test [11] was “inactive” in each case.

In the case of `Nc1ccc(S(=O)(=O)Nc2ccnn2-c2ccccc2)cc1`, the compound was classed as inactive in test [2], in test [3], in test [4], in test [5], in test [6] and in test [18]. In addition, the outcome in test [13], in test [14] and in [15] was inactive. For the same compound, the results for the activity change, negative = inhibition in [1] (at 25.7 µM (top of the series)) and in test [1] (at 57.5 µM (top of the series)) were -1.01% (inactive) and 14.1% (inactive), respectively. Moreover, the max response was -3.22% and 11.1% in test [1] (setting [20]); -3.23% and 26.2% in [1] (setting [21]). Moreover, the Potency entry in test [16], in test [7], in [8], in test [9], in [10] and in test [17] was “inactive” throughout. For the same compound, the Potency entry in [11] and in [19] was “inactive” throughout.
